# Only some compounds are listed: those with a hit (about 8% of all), similar ones and a draw of the others.
# KB-V1 MDR tox – KB-V1 MDR subline cytotoxicity | 3.4% of 400,000 active | AID 1347076 | Potency, µM (top dose mostly 46.1 µM), usual class: cytotoxic | KB-V1 MDR cells viability, CellTiter-Glo, 72 h; further: on the % scale 0 is the no-effect control and ±100 the full control effect; nearly all actives have a fitted effect of over 60% in size
#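 qHTS viability screen in drug-selected KB-V1 MDR cells: 72 h compound treatment at 37 degrees C, ATP luminescence end point.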
# HT1080 IDH1KD tx – toxicity to HT-1080 IDH1 knockdown cells (counter line) | HT-1080 IDH1 knockdown viability, ATP luminescence, 48 h | Potency, µM (titrated, usually from 46.1 µM), without a hit: at the top dose activity, negative = toxicity, most hits filed as cytotoxic | 2% of 360,000 active | AID 686971;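 further: 0% = DMSO wells and -100% = cell-free medium wells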
#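 Using the IDH1-knockdown HT-1080 line run in the same batch and compound series as the NT line, viability after 48 h at 37 °C was determined by CellTiter-Glo luminescence and expressed as % activity.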
# KB-3-1 tox – KB-3-1 parental cell cytotoxicity. KB-3-1 viability, CellTiter-Glo ATP luminescence, 72 h. Potency, µM (titrated, usually from 46.1 µM), usual class: cytotoxic. 1.4% of 400,000 active; further: on the % scale 0 is the no-effect control and ±100 the full control effect; nearly all actives have a fitted effect of over 60% in size
#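 Multi-concentration cytotoxicity screen in KB-3-1 cells grown in DMEM lacking phenol red with 10% FBS. After 72 h at 37 °C with compound, ATP-dependent luminescence was recorded.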
# SW480 rereplic – induces DNA re-replication in SW480 colon adenocarcinoma cells | SW480 DNA re-replication, Hoechst DNA content imaging, 48 h | 1.8% of 340,000 active | Potency, µM (highest dose often 46.1 µM), without a hit: top-dose re-replication activation, actives largely listed as activators; further: % of control where 0% means no effect; nearly all actives have a fitted effect of over 55% in size
#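 250 cells/well; 23 nL cpd via pin tool; 48 hr, 37 C, 5% CO2; Hoechst 40 min; imager read of total nuclear intensity, ex 405/em 500-530 nm.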
# MCF10A rereplic – inducers of DNA re-replication in MCF 10A breast cells. MCF 10A DNA re-replication, Hoechst nuclear intensity, 48 h. Potency, µM (doses to about 46.1 µM), without a hit: at the top dose activity, positive = re-replication, hits mostly activators. AID 624296. 2.9% of 350,000 active; further: % of control where 0% means no effect; nearly all actives have a fitted effect of over 50% in size
# HT1080NT lethal – kills 2HG-producing HT-1080-NT fibrosarcoma cells. Potency, µM (series often up to 46.1 µM), for inactives: at the top dose activity, negative = less viability, most hits filed as cytotoxic. 1.6% of 360,000 active. AID 686970. HT-1080-NT fibrosarcoma viability, CellTiter-Glo ATP luminescence, 48 h;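 further: NT is the 2HG producing partner of a matched IDH1 knockdown line; 0% = DMSO-treated cells and -100% = media-only wells without cells; nearly all actives have a fitted effect of over 55% in size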
#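 Luminescent CellTiter-Glo readout after 48 hours of compound exposure at 37 degrees C defined viability of HT-1080-NT cells. Activity was normalized to DMSO wells and cell-free media wells; concentration-response curves were fitted and assigned curve classes.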
# Active calls of the source: *; i = inactive; ? = inconclusive; nt = no result given; [ ] = another dose, or the depositor's remark. The call rests on the fitted dose curve; in most records, active means well fitted curve in the direction sought with a large enough effect; inconclusive means small, poorly fitted or top-dose-only effect, or another doubt; inactive means no such curve, though single readings can be large; an effect the other way counts as inactive or inconclusive. Potency means the concentration at half of the fitted maximal effect.
SMILES,KB-V1 MDR tox,HT1080 IDH1KD tx,KB-3-1 tox,SW480 rereplic,MCF10A rereplic,HT1080NT lethal
Cc1ccc(-c2csc(NC(=O)Cn3cnc4c3c(=O)n(C)c(=O)n4C)n2)cc1C,i,-2.8%,i,11.5%,20.6µM*,1.4%
COc1ccc(/C=N/NC(=O)c2cccc(NC(=O)c3ccccc3Cl)c2)cc1,i,2.31µM*,16.4µM*,6.51µM*,2.59µM*,5.8µM*
CCCCC1CCC(C(=O)OCC(=O)Nc2ccc(S(N)(=O)=O)cc2)CC1 (configuration not stated),i,0.1%,i,-74.3%,0.4%,-3.8%
CNC(=O)C1(C)Cc2c(-c3ccc4c(c3)OCO4)ccnc2O1 (configuration not stated),i,6.4%,i,nt,nt,18.7%
CS(=O)(=O)N(CC(=O)N1CCOCC1)c1cccc(Cl)c1,i,-6.2%,i,nt,nt,0.5%
CCOC(=O)n1c(=O)n(Cc2ccccc2C)c2ccccc21,i,-13.0%,i,-78.2%,2.4%,-9.1%
COCCNC(=S)N1CCN(C(=O)C(=O)Nc2ccc(C(=O)OC)cc2)CC1,i,18.8%,i,nt,0.6%,15.5%
O=C1C(Nc2ccccc2)=C/C(=N/S(=O)(=O)c2cccs2)c2ccccc21,?,?,?,5.8µM*,3.26µM*,?
C=C(C)c1cccc(C(C)(C)NC(=O)Nc2ccc(C(N)=O)cc2)c1,i,-21.2%,i,-17.8%,-18.1%,-3.8%
CC1CCCCN1c1nc(-c2ccncc2)nc2ccccc12 (configuration not stated),?,29.1µM*,i,?,?,?
O=S(=O)(Nc1ccc(O)c2ccccc12)c1cccs1,?,20.6µM*,?,?,?,25.9µM*
CNc1cc(-n2nc(C)cc2-c2ccccc2)ncn1,i,-4.7%,i,0.1%,-3.1%,-3.4%
COc1cccc(OC)c1-c1nn2c(-c3cc(-c4ccccc4)n[nH]3)nnc2s1,?,?,?,9.2µM*,14.6µM*,?
O=C(Cn1ncc2c1-c1ccccc1OC2)N1CCN(Cc2ccccc2)CC1,i,-3.1%,i,-2.7%,-2.0%,-4.2%
O=C(/C=C/c1c(F)cccc1Cl)c1ccc(O)cc1,i,?,?,?,3.26µM*,?
O=C(NC1CC1)c1cccc(NC(=O)c2cnn(-c3ccccc3)n2)c1,14.6µM*,6.8%,i,-7.3%,2.5%,2.7%
COc1ccccc1N1CCN(C(=O)c2ccc3[nH]c(C)c(C)c3c2)CC1,4.61µM*,1.3µM*,1.64µM*,2.31µM*,?,1.46µM*
Cc1ccc(-c2csc3nnc(SCC(=O)N4CCN(Cc5ccccc5)CC4)n23)cc1,6.51µM*,-5.2%,i,8.1%,0.6%,-7.9%
COc1ccc(NC(=O)C(=O)N/N=C\c2ccc(CNC(=O)C(=O)Nc3ccc(C)c(C)c3)o2)c(OC)c1,?,3.1%,13µM*,2.91µM*,?,-4.5%
CC1(C)Cc2nc(NCCN3CCOCC3)c(C#N)cc2CO1,i,13.4%,i,-16.4%,-1.6%,?
CCCC1CCC(c2nc(-c3cccnc3)no2)CC1 (configuration not stated),i,-0.2%,i,?,?,0.1%
COc1ccc(-c2ccc(/C=N/NC(=O)c3cccnc3)o2)c([N+](=O)[O-])c1,i,8.3%,?,1.1%,1.3%,-0.4%
COc1ccc(-c2cnn3c(N)c(S(=O)(=O)C(C)(C)C)cnc23)cc1,14.6µM*,?,i,?,15.4%,-27.6%
O=Cc1nccc2ccccc12,i,-2.3%,i,15.3%,?,-3.0%
CCOc1ccc(NC(=O)CN(C)C(=O)c2cccnc2Sc2ccc(Cl)cc2)cc1OCC,i,-2.1%,i,?,10.0%,-3.3%
SMILES,KB-V1 MDR tox,HT1080 IDH1KD tx,KB-3-1 tox,SW480 rereplic,MCF10A rereplic,HT1080NT lethal
O=S(=O)(c1ccc(Oc2ccc(S(=O)(=O)N3CCOCC3)cc2)cc1)N1CCOCC1,14.6µM*,-2.5%[9.24 µM],?,-1.4%,0.3%,-3.4%
COC(=O)c1c(C)[nH]c(C)c1C(=O)c1ccccc1Cc1ccccc1,?,-12.2%,i,0.3%,11.9%,-4.2%
c1ccc2c(-c3nc4ccccc4[nH]3)cccc2c1,4.61µM*,18.4µM*,20.6µM*,nt,nt,?
CC(=O)c1ccc(OCc2cc(C(=O)N(C)CC3COc4ccccc4O3)no2)cc1 (configuration not stated),?,-0.1%,i,nt,nt,-1.1%
O=S(Cc1ccc(Br)cc1)Cc1nnc(SCc2c(F)cccc2Cl)n1-c1ccccc1 (configuration not stated),2.31µM*,-24.3%,?,9.9%,?,-4.7%
Cc1ccc2c(c1)c1c3n2CCN(C(=O)CN2CCN(C)CC2)C3CCC1 (configuration not stated),20.6µM*,?,?,?,?,23.1µM*
CCC(=O)c1ccc2c(c1)N(CCCN(C)C)c1ccccc1S2,i,23.1µM*,i,?,8.4%,23.1µM*
CCOC(=O)Oc1c(OC)cc(C(=O)O[C@@H]2C[C@@H]3CN4CCc5c([nH]c6cc(OC)ccc56)[C@H]4C[C@@H]3[C@H](C(=O)OC)[C@H]2OC)cc1OC,?,?,?,?,?,14.6µM*
CN(CC(=O)N(C)CC(=O)Nc1c(Cl)cccc1Cl)Cc1ccccc1F,i,0.0%,i,0.6%,17.6%,-1.5%
C=CCOc1nc2c(c(=O)n(C)c(=O)n2C)n1Cc1ccccc1Cl,7.31µM*,?,?,-3.0%,?,5.5%[9.24 µM]
O=c1oc2c(CN3CCOCC3)c(O)ccc2cc1-c1ccccc1,?,nt,i,nt,nt,nt
Cc1cccc(NC2=C(Cl)C(=O)OC2OC(=O)c2ccco2)c1 (configuration not stated),i,-8.7%,i,4.61µM*,?,?
Cc1ccc(NC2=C/C(=N/S(=O)(=O)c3cccs3)c3ccccc3C2=O)cc1,?,4.11µM*,2.31µM*,?,8.2µM*,2.91µM*
Cn1cnc(S(=O)(=O)N2CCN(c3ccc(F)cc3)CC2)c1,i,-2.5%,i,-7.5%,0.3%,-3.3%
CCCCNc1c(-c2ccc(OC)c(SC3CCCCC3)c2)nc2cc(C)ccn12,?,?,?,23.9%,?,18.4µM*
CN1OC[C@@H]2CN(C(=S)Nc3ccc(C#N)cc3)[C@H](c3ccc(N4CCCCC4)cc3)C[C@@H]21,i,0.5%,i,nt,nt,0.8%
NC(CCc1ccccc1)c1csc(Nc2nccc(C(F)(F)F)n2)n1 (configuration not stated),i,?,i,nt,nt,16.4µM*
CS(=O)(=O)N(CC(=O)Nc1ccc(C(N)=O)cc1)C1CCCCC1,i,0.8%,i,-3.8%,-1.5%,-5.4%

# Assay outcomes deposited in PubChem by National Center for Advancing Translational Sciences (NCATS).
